CSC inhib: cancer stem cell inhibition | cancer stem cell-like cells viability, luminescence | inhibition, % at 7.5 µM | 1.1% of 300,000 active | AID 2717; in the data active = inhibition above about 75%; inconclusive = no clear call, values can overlap the other calls; tested in HMLE shEcad cells
Calb FLC: C. albicans growth modulation with fluconazole; C. albicans CaCi-2 (fluconazole-resistant clinical isolate) + fluconazole, Alamar Blue growth, 48 h; growth inhibition, % (test concentration not listed); 0.57% of 300,000 active;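 active = growth inhibition above about 58% in most replicates, limit read from the data, passing the limit was not always enough; inconclusive = exactly half the replicates above a set limit; inactive = most replicates below a set limit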;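 note: all wells also contain fluconazole at 8 µg/ml as a sub-toxic cotreatment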
Beta cell apopt: beta cell apoptosis inhibition; INS-1E cytokine-induced death, ATP luminescence, 48 h; percent of positive-control rescue, neutral wells zero; protection from apoptosis, % (no concentration beside the values); 0.8% of 300,000 active; AID 435005;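 active = Every replicate reaches about 75%, or at least half do and their mean reaches it too, limit read from the data; inconclusive = At least half of replicates reach the limit but their mean does not; inactive = Under half of replicates reach the limit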;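 note: higher means more ATP so stronger rescue from cytokine killing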
Mdm2-MdmX inh: disrupts the human Mdm2-MdmX interaction. O15151+Q00987. SaOS-2 split-luciferase Mdm2/MdmX complementation, luminescence. inhibition, % at 8 µM. 3% of 330,000 active. AID 485346;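 active = inhibition of at least 50% at 8 µM in the primary screen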
Target sequence (O15151 whole entry, looked up): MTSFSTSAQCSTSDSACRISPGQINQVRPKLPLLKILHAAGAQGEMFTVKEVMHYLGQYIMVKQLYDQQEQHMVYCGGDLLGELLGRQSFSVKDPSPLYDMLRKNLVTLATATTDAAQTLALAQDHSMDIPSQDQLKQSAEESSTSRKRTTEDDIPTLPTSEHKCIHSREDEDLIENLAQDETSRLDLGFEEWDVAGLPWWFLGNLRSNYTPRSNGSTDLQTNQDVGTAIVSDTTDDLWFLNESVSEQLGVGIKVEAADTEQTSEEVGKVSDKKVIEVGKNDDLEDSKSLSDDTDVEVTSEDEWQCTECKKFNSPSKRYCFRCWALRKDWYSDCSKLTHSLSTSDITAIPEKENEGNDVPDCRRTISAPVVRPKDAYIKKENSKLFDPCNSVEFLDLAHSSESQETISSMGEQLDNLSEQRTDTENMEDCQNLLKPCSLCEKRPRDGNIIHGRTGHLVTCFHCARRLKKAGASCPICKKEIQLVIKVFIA
Target sequence (Q00987 whole entry, looked up): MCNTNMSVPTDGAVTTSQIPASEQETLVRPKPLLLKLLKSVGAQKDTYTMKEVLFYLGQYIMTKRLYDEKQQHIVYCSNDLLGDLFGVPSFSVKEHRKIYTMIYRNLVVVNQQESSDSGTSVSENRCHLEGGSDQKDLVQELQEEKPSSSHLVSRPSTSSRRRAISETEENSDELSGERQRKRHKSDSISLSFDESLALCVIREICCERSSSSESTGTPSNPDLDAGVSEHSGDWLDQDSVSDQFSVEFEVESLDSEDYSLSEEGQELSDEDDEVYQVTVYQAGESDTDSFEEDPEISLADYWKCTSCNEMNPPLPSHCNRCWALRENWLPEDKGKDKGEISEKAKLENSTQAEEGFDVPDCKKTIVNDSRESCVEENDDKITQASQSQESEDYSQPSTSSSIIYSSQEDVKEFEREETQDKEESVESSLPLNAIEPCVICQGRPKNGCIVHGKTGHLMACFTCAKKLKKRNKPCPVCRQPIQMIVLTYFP
SKKanGAS inh: SKKanGAS growth inhibition; S. pyogenes SKKanGAS, kanamycin growth, BacTiter-Glo, 6 h; inhibition, % at 7.5 µM; 1.3% of 300,000 active; AID 1662;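 active = mean replicate score, as percent of positive control median, at least 50; inconclusive = mean below 50 but one replicate at or above 50; inactive = mean and every replicate below 50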;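 note: strain carries kanamycin resistance gene driven by streptokinase promoter and grows in 40 µg/ml kanamycin; loss of luminescence reflects streptokinase promoter inhibition or plain growth inhibition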
MPTP block: blocks calcium-induced mitochondrial swelling; 1.4% of 360,000 active; AID 602449; inhibition, % at 10 µM; isolated mouse mitochondria, Ca2+ swelling absorbance, 30 min;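 active = inhibition of 50% or more, scaled per plate between neutral and stimulator controls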
Mdm2-MdmX conf: confirmation of human Mdm2/MdmX interaction inhibitors | Mdm2-MdmX binding, luminescent assay | 55% of 10,000 active | shares compounds with Mdm2-MdmX inh | inhibition, % at 8 µM; in the data active = inhibition above about 40%
FLuc counter: counter-screen for Mdm2/MdmX inhibitors: full-length luciferase; inhibition, % at 8 µM; shares compounds with Mdm2-MdmX inh; SaOS-2 full-length luciferase counterscreen, luminescence; 77% of 6,200 active;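 active = mean inhibition at 8 µM reaching about 37%, which flags the compound as non-specific, limit read from the data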;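 note: p53-null SaOS-2 cells with luciferase driven by a doxycycline-inducible promoter; compound on cells about two nights before reading with doxycycline added after day one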
Large screens that a line does not name were inactive (follow-up assays come after a bar, where shown). Most compounds without a hit are left out; they make up all but 5.4% or so of the library.

COc1cc(-c2cc(C(=O)Nc3cccc(C(C)=O)c3)c3ccccc3n2)cc(OC)c1OC	Mdm2-MdmX inh 61 (no result: Beta cell apopt) | Mdm2-MdmX conf inactive | FLuc counter 82
CC1(C)CC(NC(=O)C2CCN(S(=O)(=O)c3ccc(F)cc3)CC2)CC(C)(C)N1	none
O=c1[nH]c(/C=C/c2ccc(Br)cc2)nc2c1cnn2-c1ccccc1	Mdm2-MdmX inh 83.2 (no result: CSC inhib, MPTP block) | Mdm2-MdmX conf inactive
O=C(C[n+]1cc(-c2ccc(Cl)cc2)n2c1CCCCC2)c1ccccc1	none
O=C1CCCC2=C1C1c3ccccc3C(=O)N1c1ccc(C(=O)c3ccccc3)cc1N2 (configuration not stated)	Mdm2-MdmX inh 56 | Mdm2-MdmX conf 42 | FLuc counter 67
CSc1cccc(NC(=O)C2CC(=O)N(c3ccc4c(c3)OCCO4)C2)c1 (configuration not stated)	none (no result: CSC inhib, Calb FLC, Beta cell apopt, Mdm2-MdmX inh, SKKanGAS inh)
O=C1CC(=O)CC(c2ccco2)C1	none (no result: Calb FLC, SKKanGAS inh)
C=CCNC(=S)N/N=C/c1ccc(-c2cc(Cl)ccc2Cl)o1	Mdm2-MdmX inh 68 | Mdm2-MdmX conf inactive
COc1cc(NC(=O)CN2C(=O)COc3ccc(S(=O)(=O)N4CCCCC4)cc32)cc(OC)c1	none
Nc1nnc(-c2cn(-c3ccccc3)nc2-c2ccc(Cl)cc2)o1	Mdm2-MdmX inh 58 | Mdm2-MdmX conf inactive
CC(Sc1nnc(-c2cccnc2)n1C)C(=O)N1CCOCC1 (configuration not stated)	none
Cc1ccc(NC(=O)COC(=O)Cn2cnc3c2c(=O)n(C)c(=O)n3C)cc1F	none (no result: CSC inhib, Calb FLC, Beta cell apopt, SKKanGAS inh)
Cc1cc(=O)[nH]c(N/N=C/c2ccc(N(C)C)cc2)n1	none
CCc1nc(N2CCCC2)c(C#N)c2c1CCCC2	none
Cc1cccc(Oc2sc(C(=O)c3ccccc3)c(N)c2C#N)c1	Mdm2-MdmX inh 58.1 | Mdm2-MdmX conf inactive | FLuc counter 42.0
COc1ccccc1[C@@]1(C)ON(c2ccccc2C(F)(F)F)C1=O	Mdm2-MdmX inh 89 (no result: Calb FLC, SKKanGAS inh) | Mdm2-MdmX conf 80 | FLuc counter inactive
CC1(C)CC(=O)C(C2=NC3(CCCCCC3)Cc3ccccc32)=C(O)C1	none
COc1cc2c3nnc(-c4ccc(F)cc4)c-3cn(Cc3ccc(C)cc3)c2cc1OC	Mdm2-MdmX inh 78 | Mdm2-MdmX conf 72 | FLuc counter 68
COc1cccc(-c2nc(-c3ccccc3)nc(N3CCN(C)CC3)c2C#N)c1	Mdm2-MdmX inh 66.4 | Mdm2-MdmX conf 53.9 | FLuc counter 77.3
COc1cc(/C=N/NC(=O)c2ccc(N)cc2)ccc1OC(=O)c1cccc(C)c1	none
COc1ccccc1N1CCN(Cc2c[nH]c3ccccc23)CC1	none (no result: Beta cell apopt)
O=C(OCc1c(-c2ccccc2)ncc2ccccc12)c1ccc(F)cc1	none (no result: Calb FLC, SKKanGAS inh)
COc1cccc(CNC23CC4CC(CC(C4)C2)C3)c1OCc1ccccc1	Calb FLC inconclusive, Mdm2-MdmX inh 52 | Mdm2-MdmX conf 43 | FLuc counter 59
O=C(CSc1nc2ccc(NC(=O)CSc3nnnn3Cc3ccccc3)cc2s1)Nc1ccccc1	Mdm2-MdmX inh 50 (no result: Beta cell apopt) | Mdm2-MdmX conf inactive
CCOc1ccc2c(c1)C(=O)C(=O)N2CC1COc2ccccc2O1 (configuration not stated)	Mdm2-MdmX inh 69 | Mdm2-MdmX conf inactive
CC(C)(C)OC(=O)C[C@H]1C/C=C\C[C@H](CC(=O)N[C@@H](CO)Cc2ccccc2)C(=O)N[C@H](C(C)(C)C)COC1=O	none (no result: CSC inhib, Calb FLC, Beta cell apopt, SKKanGAS inh)
COc1ccc(C(C(=O)NC2CCCC2)N(C(=O)c2snc(-c3ccc(F)cc3)c2N)c2cccc(F)c2)cc1 (configuration not stated)	Mdm2-MdmX inh 61.9 | Mdm2-MdmX conf inactive
O=C(Nc1ccc2c(c1)OCCO2)c1cccc2nc3ccccc3nc12	CSC inhib 82.8, Mdm2-MdmX inh 77.6 | Mdm2-MdmX conf 57.2 | FLuc counter inactive
COc1ccc(COc2cc(-c3cccc(OC)c3)nc3ccc(N)cc23)cc1	Mdm2-MdmX inh 59.5 | Mdm2-MdmX conf 51.4 | FLuc counter 119.9
COc1cc(C(=O)Nc2ccc3c(c2)nc(C)n3C)cc(OC)c1OC	Mdm2-MdmX inh 67 | Mdm2-MdmX conf 43 | FLuc counter 61
COc1ccc(N2CCN(C(=O)CN3C(=O)NC4(CCCc5ccccc54)C3=O)CC2)cc1 (configuration not stated)	none (no result: CSC inhib)
COC(=O)COc1ccc(S(=O)(=O)Nc2ccc3c(c2)OCO3)cc1Cl	Mdm2-MdmX inh 52 | Mdm2-MdmX conf inactive
COc1ccc(C2=NN3C(=O)c4c(ccc(OC)c4OC)C3C2)cc1 (configuration not stated)	none
COc1ccc(-n2nc(C(=O)NCC(=O)Nc3cc(OC)c(OC)c(OC)c3)c3ccccc3c2=O)cc1Cl	Mdm2-MdmX inh 70 | Mdm2-MdmX conf 73 | FLuc counter 81
CCCc1nc(SCC(=O)NC2CC2)c2c(C)c(C)sc2n1	none
CCOc1cc(S(=O)(=O)NCc2ccc(OC)cc2)c(OCC)cc1-n1cnnn1	Mdm2-MdmX inh 50.8 (no result: CSC inhib, SKKanGAS inh) | Mdm2-MdmX conf 45.5 | FLuc counter 85.7
COc1cc2ccccc2cc1C(=O)N(CCN(C)C)c1nc2ccc(C)cc2s1	Mdm2-MdmX inh 68 | Mdm2-MdmX conf 56 | FLuc counter 45
CC(=O)Nc1ccc(N2C(=O)CSC2c2ccc([N+](=O)[O-])cc2)cc1 (configuration not stated)	none
C=CC[C@@H](CC(=O)N(CCO)Cc1ccccc1)C(=O)N[C@H](COC(=O)[C@@H](CC=C)Cc1ccc(F)cc1)Cc1c[nH]c2ccccc12	Mdm2-MdmX inh 88.3 (no result: Calb FLC, SKKanGAS inh) | Mdm2-MdmX conf inactive
Cc1ccc(-c2cc(NC(=O)CCl)n(-c3ccccc3)n2)cc1	CSC inhib 95.7, Mdm2-MdmX inh 92.4 | Mdm2-MdmX conf inactive
C=C(C(=O)c1ccccc1)C(C(=C)C(=O)c1ccccc1)c1ccc(OC)cc1	Beta cell apopt 110.8, Mdm2-MdmX inh 97.7 | Mdm2-MdmX conf 98.7 | FLuc counter 50.4
O=C(NNC(=O)c1ccccc1F)c1cccc(S(=O)(=O)N2CCc3ccccc32)c1	none (no result: Calb FLC, SKKanGAS inh)
C/C(=N\NC(=O)c1nnn(-c2nonc2N)c1CN1CCCCC1)c1ccccc1O	CSC inhib 81.4, Mdm2-MdmX inh 51.3 | Mdm2-MdmX conf 47.0 | FLuc counter 43.7
Cc1noc(C)c1S(=O)(=O)N1CCCC(C(=O)N2CCN(C3CCCCC3)CC2)C1 (configuration not stated)	none
CC(C)(C)c1ccc(CC(=O)N2CCC2(C)C(=O)NS(=O)(=O)c2ccc(Cl)cc2)cc1 (configuration not stated)	none (no result: CSC inhib, Calb FLC, Beta cell apopt, Mdm2-MdmX inh, SKKanGAS inh)
OC1CN=C2CCCc3c2n(c2ccc(Cl)cc32)C1 (configuration not stated)	none
Cc1nn(-c2cccc(Cl)c2)c(Cl)c1/C=N/NC(=O)c1cccs1	Mdm2-MdmX inh 78.4 | Mdm2-MdmX conf 53.5 | FLuc counter 48.2
